According to PubChem BioAssay AID602396 (The Scripps Research Institute Molecular Screening Center, 2012):
Among all 360,000 compounds or so, about 460 (0.13%) were called active. The sample as a whole holds a higher share of actives than the screen did. A number with no mark means an inactive call.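 Rule for the calls: active = inhibition above the mean inhibition of all tested compounds plus 3 SD (cut at about 73% in these data); inactive = the rest.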

These compounds were tested against Nuclear receptor subfamily 5 group A member 2 (Homo sapiens) (UniProt O00482) (assay: LRH-1 (NR5A2) inverse agonists, primary screen, cell-based, luminescence, HEK293T, StAR-luciferase reporter (AID 602396;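 note: 0% = DMSO wells and 100% = reporter-only cells lacking LRH-1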)). Conditions: LRH-1 transfected, 24 h, at 3.6 µM, stronger effect = higher value.
Sequence of Nuclear receptor subfamily 5 group A member 2 (Homo sapiens) (O00482 whole entry, looked up): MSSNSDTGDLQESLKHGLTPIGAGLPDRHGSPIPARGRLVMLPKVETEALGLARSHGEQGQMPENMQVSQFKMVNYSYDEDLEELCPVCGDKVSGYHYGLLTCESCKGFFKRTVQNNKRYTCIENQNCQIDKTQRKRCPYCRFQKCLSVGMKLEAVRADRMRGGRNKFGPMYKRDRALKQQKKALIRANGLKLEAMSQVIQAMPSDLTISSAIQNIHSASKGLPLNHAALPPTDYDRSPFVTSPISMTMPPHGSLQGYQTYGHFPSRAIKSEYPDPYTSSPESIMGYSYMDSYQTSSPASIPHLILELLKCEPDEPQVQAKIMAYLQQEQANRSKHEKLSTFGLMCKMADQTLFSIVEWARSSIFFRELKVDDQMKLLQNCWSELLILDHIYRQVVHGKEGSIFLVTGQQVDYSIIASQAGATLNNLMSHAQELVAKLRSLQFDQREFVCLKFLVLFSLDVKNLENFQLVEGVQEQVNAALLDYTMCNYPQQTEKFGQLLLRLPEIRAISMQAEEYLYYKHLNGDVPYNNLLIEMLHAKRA
`O=C(Nc1ccc([N+](=O)[O-])cc1)C1(c2ccccc2)CCOCC1` showed an inhibition of -9.79%.
With `CC(=O)Nc1sc2c(c1C(c1cccc(F)c1)N1CCN(CCO)CC1)CCCC2` (stereo unspecified) the inhibition was 5.02%.
Work on `Nc1ccc(OCC(O)C[n+]2ccc(CCS(=O)(=O)[O-])cc2)cc1` (stereo unspecified) yielded an inhibition of -10.5%.
Work on `Cc1cc(NC(=O)COC(=O)/C=C/c2ccc(C)o2)no1` yielded an inhibition of -7.21%.
In the case of `Cc1c(Cl)cnc(NC(=O)COC(=O)C2CCCC2)c1Cl`, the inhibition is reported as 1.2%.
`CCC(=O)N(C)C(c1ccccc1Cl)c1nnnn1-c1c(C)cccc1C` (stereo unspecified) showed an inhibition of 1.16%.
For `O=[N+]([O-])c1ccc2c(c1)C(O)n1nc(-c3ccccc3)nc1S2` (stereo unspecified), the inhibition was -9.43%.
`CC(C)=NN1C(=O)c2ccccc2NC1(C)C` gave an inhibition of -62.5%.
`CC(C)c1ccc(NC(=O)C2CCCN(S(=O)(=O)c3cccnc3)C2)cc1` (stereo unspecified) was tested, and the inhibition was -1.1%.
With `O=C(NC(Nc1nc2ccc([N+](=O)[O-])cc2s1)(C(F)(F)F)C(F)(F)F)c1ccccc1` the inhibition was 97.9% (active).
In the case of `Cc1ccc(-c2ccnc3nc(Sc4ncc(C(F)(F)F)cc4Cl)nn23)cc1`, the inhibition is reported as -3.99%.
Work on `Cc1noc(C)c1NC(=O)Nc1cccc2c1O[C@H](CN(C)S(=O)(=O)c1c(C)noc1C)[C@@H](C)CN([C@H](C)CO)C2=O` yielded an inhibition of -28.3%.
`Cc1cccc(N2CCN(C(=O)c3cc4c(=O)[nH]c5ccccc5c4n3C)CC2)c1C` gave an inhibition of 11.6%.
`O=S(=O)(c1ccc(F)cc1)N1CCN(Cc2ccccc2C(F)(F)F)CC1` was tested, and the inhibition was 10.2%.
`CCCCN(C=O)c1c(CC)nc2c(OCCC3CCCCC3)cccn12` showed an inhibition of -7.2%.
`C=CCSC(CC)(CC)C(N)=O` showed an inhibition of 16.1%.
`COc1ccccc1-c1oc2ccccc2c1C#CCCCCO` showed an inhibition of -10.4%.
For `O=C(Nc1c2c(nn1-c1cccc(Cl)c1)CS(=O)(=O)C2)c1cccs1`, the inhibition was 17.8%.
`CC(C)N(C)C(=O)CCc1nnc(CCc2c[nH]c3ccccc23)o1` was tested, and the inhibition was 18.1%.
`CSc1nnc(C2CCCN(CC(=O)Nc3ccccc3N3CCOCC3)C2)n1C(C)C` (stereo unspecified) was tested, and the inhibition was -21.8%.
`N=c1ccn(CC(=O)NC(N)=O)c2ccccc12` was tested, and the inhibition was 19.2%.
Compound `CCOc1cc(C(=O)Nc2c(C)ccc3nsnc23)cc(OCC)c1OCC` has an inhibition of 5.78%.
`C[n+]1cc(-c2ccccc2)oc1-c1ccccc1` was tested, and the inhibition was -30.6%.
In the case of `CC(C)Nc1nc(NCCOc2ccccc2Cl)c2sccc2n1`, the inhibition is reported as 18.8%.
For `Cc1nc(COc2cc3oc(=O)cc(C)c3cc2Cl)cs1`, the inhibition was -10.4%.
`Cc1cc(C(=O)NNC(=O)CCC2CCCCC2)c(C)o1` gave an inhibition of 2.29%.
With `CCc1ccc(NC(=O)CCNS(=O)(=O)c2cccs2)cc1` the inhibition was -12.4%.
Work on `O=C(CN1CCN(S(=O)(=O)c2ccc3ccccc3c2)CC1)NC(=O)NC1CCCCC1` yielded an inhibition of 14.8%.
Work on `Cc1ccc(S(=O)(=O)N2CC[C@H]3[C@@H](C2)C(=O)C[C@@H](c2ccccc2)N3S(=O)(=O)c2ccc(C)cc2)cc1` yielded an inhibition of -11.8%.
In the case of `COc1ccc(Cn2c(-c3ccc(Cl)cc3)c[n+]3ccccc23)cc1`, the inhibition is reported as -37.2%.
`CC(C)CCC(=O)Nc1cc(S(=O)(=O)N2CCOCC2)ccc1N1CCCC1` showed an inhibition of 6.05%.
`COc1cc(S(=O)(=O)N2CCN(C(=O)C3CC3)CC2)ccc1NC(C)=O` gave an inhibition of 9.23%.
`COC(=O)c1ccc(CSc2ccc(S(=O)(=O)N3CCCCC3)cn2)cc1` was tested, and the inhibition was 0.83%.
For `CCc1ccccc1N1CN(Cc2ccco2)CNC1=S`, the inhibition was -20.8%.
Compound `CCCCn1c(=S)[nH]c2ncccc2c1=O` has an inhibition of 0.69%.
Compound `O=C(O)CCC(=O)N(Cc1ccco1)c1nc(-c2ccccc2)cs1` has an inhibition of -15.1%.
